HSF1 inh – HSF1 inhibition | activity change, negative = inhibition, % at 7.5 µM (by protocol) | 300,000 compounds, 0.77% hits | NIH3T3-HGL HSE-luciferase, MG132-induced, luminescence 8 h; active compounds read low;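 active = more than half of replicate wells show activity change below -50%, luminescence cut by over half; inconclusive = some wells, but at most half, below -50%; inactive = no replicate well below -50%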;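 note: luciferase reports HSF-1 transcriptional activity via heat shock element; 0% = median of DMSO wells and -100% = zero luminescence signal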
Wnt act – Wnt/beta-catenin pathway activation | Wnt/beta-catenin reporter cell assay, activator, plate reader | activation, % at 9.35 µM | 300,000 compounds, 1.2% hits; in the data active = activation above about 30%, passing the limit was not always enough; inconclusive = no clear call, values can overlap the other calls;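 note: 0% = neutral control wells and 100% = positive control wells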
MITF act – increases MITF-driven TRPM1 promoter luciferase signal; SK-MEL-5 TRPM1-promoter luciferase, 24 h; % of positive control, neutral wells = 0; activation, % at 12.5 µM; 300,000 compounds, 0.75% hits; AID 588334;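 active = mean activation of at least 80% with every replicate also reaching 80%; inconclusive = mean reaches 80% but some replicate falls short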;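 note: 0% = neutral control wells and 100% = parthenolide positive control wells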
esBAF inh – blocks esBAF chromatin remodeling in mouse ES cells. 350,000 compounds, 2% hits. AID 602393. reporter increase, % at 12.5 µM. Bmi1-luciferase knock-in reporter, 24 h; 100% = twice the neutral-well signal; in the data active = activation above about 40%; inconclusive = no clear call, values can overlap the other calls;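 note: 0% = median of the plate's neutral control wells and 100% = double that signal; a rise in the Bmi1 reporter signal indicates esBAF inhibition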
HSF-1 act – increases HSF-1 driven luciferase reporter signal | NIH3T3-HGL HSF-1 luciferase reporter, MG132, 8 h; 100% = twice DMSO control signal | activation, % at 9 µM | 300,000 compounds, 1.7% hits;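 active = mean replicate activation of at least 50% with a set share of replicates each reaching 50%; inconclusive = only one of those two conditions met; inactive = mean below 50% and too few replicates reaching it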;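 note: 0% = median of the neutral control wells and 100% = twice that signal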
SMARCA2 act – SMARCA2 function activation, primary screen; MG213 cells, MMTV-luciferase reporter, dexamethasone, overnight; activation, % at 9.1 µM; 370,000 compounds, 1% hits; AID 652017; in the data active = activation above about 7.8%;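 note: 0% = vehicle wells and 100% = reference activator wells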
* marks the source's active call; other numbers are inactive results; ? = inconclusive; · = not tested or not shown. The list is not random: actives were taken first. Their share in the collection is about 4.3%.

SMILES | HSF1 inh | Wnt act | MITF act | esBAF inh | HSF-1 act | SMARCA2 act
COc1ccc(CNC(=O)C[C@H]2CC[C@@H]3[C@@H](COc4ccc(NC(=O)C5CC5)cc4C(=O)N3C)O2)cc1 | · | · | · | 2.6 | · | ·
CCCC(=O)Nc1ccc2c(c1)OC[C@@H](C)N(Cc1cccc(F)c1)C[C@H](C)[C@@H](OC)CN(C)C2=O | · | · | · | -2.0 | · | ·
O=C(N/N=C/c1cccc([N+](=O)[O-])c1)c1ccc(Br)cc1 | 14.7 | 0.9 | 21.7 | · | 8.9 | -1.6
CC(=O)c1cccc(NC(=O)Nc2ccc3c(c2)OCO3)c1 | · | 2.6 | 119.5* | 52.1* | · | 1.1
Cn1c(SCC(=O)NCC2CCCO2)ncc(C(=O)Nc2ccc(F)cc2)c1=O (stereo not given) | 69.5 | 19.0 | -44.4 | · | 67.2* | -2.8
Cc1ccc(Cn2cccc(-c3nc4ccccc4s3)c2=O)cc1 | 52.6 | 28.6 | · | · | 105.7* | 3.1
CCCS/C(N)=N/N=C/c1ccccc1O | 13.3 | · | ? | · | 55.8* | 5.8
Nc1nonc1N/N=C\c1ccccc1 | -0.4 | 0.7 | · | · | 4.6 | -2.6
C[C@H]1CN([C@@H](C)CO)C(=O)c2cc(NC(=O)Nc3ccc4c(c3)OCO4)ccc2O[C@H]1CN(C)Cc1ccc(C(=O)O)cc1 | · | · | · | 0.7 | · | ·
COc1ccc2c(c1)CCc1c(C(=O)NCC(C)C)noc1-2 | 33.8 | 53.0* | 109.1* | 20.9 | 58.1* | -1.0
CCOC(=O)c1c(N)sc(C(=O)Nc2ccccc2F)c1C | 58.6 | 16.3 | 69.2 | 20.4 | 95.0* | 6.2
Cc1ccc(S(=O)(=O)Nc2ccc3c(c2)C(=O)N([C@H](C)CO)C[C@H](C)[C@H](CN(C)C)OCCCC[C@H](C)O3)cc1 | · | · | · | 0.4 | · | ·
Cc1nn(-c2ccc(Br)cc2)c(=O)c2ccccc12 | 14.7 | 41.8* | 21.6 | 31.4 | 27.8 | 6.5
CO[C@H]1CN(C)C(=O)c2cc(NC(=O)C3CC3)ccc2OC[C@H](C)N(C(=O)CN(C)C)C[C@@H]1C | · | · | · | -1.1 | · | ·
Cc1ccc2[nH]c(-c3cccc(N)c3)cc2c1 | -4.8 | 81.8* | 69.9 | 39.4 | 6.9 | 4.3
CC(C)Oc1ccc(CN=C(N)N=C(N)N)cc1Cl | 6.3 | -3.8 | -8.9 | · | 54.6* | -0.7
C[C@@H]1CN([C@@H](C)CO)C(=O)c2c(c3ccccc3n2C)-c2ccccc2CO[C@@H]1CN(C)C(=O)c1ccccc1 | · | · | · | -2.2 | · | ·
CCC(=O)N1[C@H](CO)[C@H](c2ccc(C3=CCCC3)cc2)[C@@H]1CN(C)C(C)=O | · | · | · | 10.1 | · | ·
Cc1ccc2c(c1)c(C)c(C)n2CC(O)Cn1nnc2ccccc21 (stereo not given) | -88.7* | ? | · | 63.5* | -91.1 | 2.5
CS(=O)(=O)c1cccc(C(=O)Nc2ccc3c(c2)OCCCO3)c1 | -4.3 | 13.6 | 81.3* | 58.1* | 1.1 | -0.2
C[C@@H]1CCCCO[C@H](CN(C)S(=O)(=O)c2ccc(F)cc2)[C@H](C)CN([C@@H](C)CO)C(=O)c2cc(NS(=O)(=O)c3ccc(F)cc3)ccc2O1 | · | · | · | 9.0 | · | ·
COC(=O)/C=C/c1ccc(-n2cncn2)cc1 | 4.5 | 1.8 | 5.1 | 4.3 | 4.9 | 7.8*
O=C(O)c1cccc(NC(=S)N/N=C/c2cccnc2)c1 | -59.6* | -0.8 | 2.7 | · | -62.1 | 2.7
Cc1ccsc1/C=N/NC(=O)CO | -6.8 | 18.9 | -12.5 | · | 5.7 | 4.1
CCOC(=O)c1ccc(NC(=O)c2ccc(NS(C)(=O)=O)cc2)cc1 | 5.2 | -1.7 | 18.8 | 3.9 | 8.2 | -2.3
SMILES | HSF1 inh | Wnt act | MITF act | esBAF inh | HSF-1 act | SMARCA2 act
CCCNC(=O)Nc1ccc2c(c1)C(=O)N(C)C[C@H](OC)[C@@H](C)CN(C(=O)C1CCC1)[C@H](C)CO2 | · | · | · | -2.5 | · | ·
O=C(N/N=C/C=C\c1ccccc1[N+](=O)[O-])c1cc(-c2ccc3ccccc3c2)n[nH]1 | 13.9 | ? | 6.4 | 37.1 | 64.0* | 3.4
Cc1ccc(S(=O)(=O)/N=C2\C=C(NS(=O)(=O)c3ccccc3)C(=O)c3ccccc32)cc1 | · | 9.9 | -27.5 | -0.6 | · | 1.9
COc1ccccc1-c1ccc(SCC(=O)Nc2cc(C)on2)nn1 | 39.0 | -0.8 | -6.0 | · | 60.2* | -2.0
O=S(=O)(Nc1cccc(-c2ccc(N3CCCCCC3)nn2)c1)c1ccc(F)cc1 | -9.9 | 17.0 | 62.7 | 56.0* | -9.3 | 2.4
CCCc1cn(CC[C@H]2CC[C@H](NC(=O)C3CCCC3)[C@@H](CO)O2)nn1 | · | · | · | 10.0 | · | ·
CCN1[C@H](C(=O)NCc2cccc(OC)c2)[C@@H](CO)[C@@H]2Cn3c(ccc(C4=CCCC4)c3=O)[C@@H]21 | · | · | · | -0.3 | · | ·
O=C(C[C@H]1CC[C@@H]2[C@H](COC[C@H](O)CN2C(=O)c2ccc3c(c2)OCO3)O1)NC1Cc2ccccc2C1 | · | · | · | 3.0 | · | ·
COc1cc2c(cc1OC)-c1cc(Nc3cccc(F)c3)nc(=O)n1CC2 | -4.2 | -0.7 | 73.8 | -0.2 | 8.2 | 0.2
Cn1c(SCC(=O)c2ccccc2)nnc1-c1ccc(O)cc1 | 15.7 | 63.6* | 23.0 | 24.2 | 9.3 | 6.1
COc1cccc(-c2cc3nc(Nc4ccc(OC)c(OC)c4)n(C)c(=O)c3s2)c1 | · | -0.1 | · | 52.8* | · | 1.1
Cc1cc2c(cc1C)C(c1cccc([N+](=O)[O-])c1)CC(=O)N2 (stereo not given) | 32.9 | 5.2 | -7.4 | · | 62.6* | -4.2
CC1CCN(c2nc3ccc(C(=O)O)cc3s2)CC1 | -83.1* | · | -89.7 | -70.6 | -84.8 | -2.8
O=C(Nc1nc2c(F)cc(F)cc2s1)c1ccco1 | 19.2 | 45.5* | · | 0.8 | 49.5 | 1.9
O=S(=O)(c1cccc(F)c1)N1CC[C@@H]2[C@H](CO)Nc3ccc(-c4cccc(F)c4)cc3[C@@H]21 | · | · | · | -3.7 | · | ·
CCCc1ccc(-c2cc(NC(=O)CSc3n[nH]c(N)n3)n(-c3ccccc3)n2)cc1 | 11.3 | · | ? | 64.5* | 28.2 | 2.8
CC(C)CNC(=O)C(=O)N/N=C/c1cccs1 | 2.9 | 8.6 | -4.8 | 20.6 | 12.5 | -0.3
Cc1ccc(NC(=O)N2CCC(c3ccccc3)C2)cc1C (stereo not given) | 38.3 | 56.3* | 127.7* | 4.3 | 62.2* | 6.4
COc1ccc(C(=O)c2ccc(Br)cc2)cc1 | 10.1 | -4.6 | 52.4 | 55.1* | 0.1 | 0.2
COC(=O)C(C)N1C(=O)S/C(=C/c2cc(C)n(C(C)C)c2C)C1=O (stereo not given) | 11.8 | 38.4* | 86.2* | · | 7.7 | -3.6
CN(C)CCCNC(=O)[C@H]1[C@H](CO)[C@H]2Cn3c(ccc(-c4cccnc4)c3=O)[C@@H]1N2C(=O)CC1CC1 | · | · | · | -3.1 | · | ·
Cc1c(C(=O)Nc2nc3ccccc3[nH]2)oc2ccccc12 | 30.8 | 19.7 | 18.3 | · | 67.5* | 4.2
O=C(Nc1ccc2c(c1)OCCO2)Nc1ccc2c(c1)OCO2 | 14.6 | 10.5 | 25.0 | -37.3 | 26.6 | 5.3
CCCNC(=O)N(C)C[C@@H]1Oc2ncc(-c3ccncc3)cc2C(=O)N([C@H](C)CO)C[C@H]1C | · | · | · | -5.0 | · | ·
CCCN1[C@@H]2c3ccc(-c4cccc(F)c4)c(=O)n3C[C@@H]2[C@@H](CO)[C@@H]1C(=O)N(C)C | · | · | · | 7.1 | · | ·
O=C(c1ccc2oc(CCCc3ccccc3)nc2c1)N1CCCCC1CO (stereo not given) | 8.7 | 17.7 | 66.7 | · | 7.5 | 2.6
CC(C)CC(=O)Nc1ccc2c(c1)oc1ccccc12 | 32.3 | · | 90.8* | 62.0* | 61.7* | 2.3
COc1ccc(-c2ccc3n(c2=O)C[C@@H]2[C@@H](CO)[C@H](C(=O)N(C)C)[C@H]3N2C(=O)c2cnccn2)cc1 | · | · | · | 3.3 | · | ·
CCOC(=O)c1cnc2ccc(C)cc2c1Sc1ccccc1 | 16.8 | -3.2 | 35.3 | 53.6* | 17.6 | 3.9

Source: PubChem BioAssay (several laboratories)
